# Data taken from PubChem BioAssay (EPA / NIEHS).
# Values joined by “and” are separate entries in the source; they are usually repeats but may differ in a detail not shown here. Equal values may be shown once. More than one record can exist for a structure, and the calls need not agree. Active and inactive are the calls of the source. How the source made its calls: active means hit-call score of the fitted dose curve at least 0.9, where 1 is the maximum; inactive means score below 0.9.
# Biological target: Aryl hydrocarbon receptor (Homo sapiens) (UniProt P35869)
# Experiment: ATG_Ahr_CIS: Attagene CIS-FACTORIAL HepG2 Assay for human Aryl Hydrocarbon Receptor (Ahr) (AID 2282930)
# Conditions: HepG2 AhR cis-factorial reporter transcription; actives raise or lower the signal
# Summary of the method: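 HepG2, transient MRTU (cis) transfection, 24 h exposure. RNA → cDNA → PCR → 6-FAM primer extension → HpaI 2 h 37 C → CE. Fit: bidirectional, DMSO baseline.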
# Sequence of Aryl hydrocarbon receptor (Homo sapiens) (P35869 whole entry, looked up): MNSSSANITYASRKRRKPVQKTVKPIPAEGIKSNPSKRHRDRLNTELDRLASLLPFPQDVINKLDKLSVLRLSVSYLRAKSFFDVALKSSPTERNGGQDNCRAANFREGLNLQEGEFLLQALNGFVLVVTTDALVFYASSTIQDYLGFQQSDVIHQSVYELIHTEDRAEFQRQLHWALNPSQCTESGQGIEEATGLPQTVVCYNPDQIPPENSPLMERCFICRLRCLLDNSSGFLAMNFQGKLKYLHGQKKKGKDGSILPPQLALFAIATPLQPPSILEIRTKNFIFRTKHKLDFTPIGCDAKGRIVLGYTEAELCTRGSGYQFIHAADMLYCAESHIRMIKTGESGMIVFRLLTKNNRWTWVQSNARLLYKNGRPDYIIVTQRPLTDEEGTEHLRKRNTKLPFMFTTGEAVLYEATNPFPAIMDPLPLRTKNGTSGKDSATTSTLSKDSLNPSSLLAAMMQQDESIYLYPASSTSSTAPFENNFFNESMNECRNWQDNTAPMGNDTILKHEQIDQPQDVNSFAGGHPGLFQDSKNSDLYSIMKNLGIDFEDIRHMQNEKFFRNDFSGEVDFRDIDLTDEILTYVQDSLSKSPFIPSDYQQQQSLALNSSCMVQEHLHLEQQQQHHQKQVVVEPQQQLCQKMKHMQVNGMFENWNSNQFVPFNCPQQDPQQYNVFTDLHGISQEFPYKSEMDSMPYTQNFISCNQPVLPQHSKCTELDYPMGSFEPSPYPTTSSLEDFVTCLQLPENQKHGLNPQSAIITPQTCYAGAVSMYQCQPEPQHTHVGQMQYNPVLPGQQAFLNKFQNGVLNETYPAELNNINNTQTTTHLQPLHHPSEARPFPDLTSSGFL
SMILES,AC50,outcome
CC(C)CCCCCCOC(=O)CCCCC(=O)OCCCCCCC(C)C,60.3 µM (active),
NC(=O)N1C(=O)C(C(=O)c2cc(Cl)cs2)c2cc(F)c(Cl)cc21 (stereo not drawn),,inactive
CC#C[C@]1(O)CC[C@H]2[C@@H]3CCC4=CC(=O)CCC4=C3[C@@H](c3ccc(N(C)C)cc3)C[C@@]21C,6.86 µM (active) and 5.91 µM (active),inactive
CCCCCCC(=O)O,,inactive
O=C1OC2(c3ccccc31)c1cc(Br)c(O)c(Br)c1Oc1c2cc(Br)c(O)c1Br,,inactive
CC[C@H](c1ccc(O)cc1)[C@@H](CC)c1ccc(O)cc1,,inactive
CCCOc1sc(C(=O)N2CCC(c3cc(CN)ccc3F)CC2)c(C)c1Br,,inactive
CC(O)CO (stereo not drawn),,inactive
O=C(O)c1ccccc1C(c1ccc(O)cc1)c1ccc(O)cc1,64.8 µM (active),inactive
NCC(F)(F)C(F)(F)C(F)(F)C(F)(F)C(F)(F)C(F)(F)C(F)(F)F,,inactive
Oc1cccc(O)c1,,inactive
CC(C)(C)c1cc(C(C)(C)C)c(O)c(C(C)(C)C)c1,,inactive
CCCCC(CC)COC(=O)CCCCC(=O)OCc1ccccc1 (stereo not drawn),,inactive
CN1CCC[C@H]1c1cccnc1,,inactive
OC1CCC(C2CCCCC2)CC1 (stereo not drawn),1.32 µM (active) and 47 µM (active),inactive
CCCCCCCCCCCCc1ccccc1S(=O)(=O)O,,inactive
COCC(C)O (stereo not drawn),,inactive
CC(C)(C)c1cccc(C(C)(C)C)c1O,,inactive

SMILES,AC50,outcome
Cc1cc(C)c(O)c(C)c1,,inactive
CC(C)(C)c1ccc(O)c(C(C)(C)C)c1,,inactive
Oc1cc2ccccc2c2ccccc12,,inactive
N#C[C@@H]1CC(F)(F)CN1C(=O)CNC1CC2CCC(C1)N2c1ncccn1 (stereo partly drawn),,inactive
O=C(OCCOCCOC(=O)c1ccccc1)c1ccccc1,71.3 µM (active),
CC(O)C(=O)O (stereo not drawn),,inactive
COc1ccc([N+](=O)[O-])cc1N,,inactive
Cc1ccc(S(=O)(=O)O)c(C)c1,,inactive
NC(=O)N(O)[C@@H]1C=C[C@H](Oc2cccc(Oc3ccc(F)cc3)c2)C1,,inactive
CCC(C)(C)C1CCC(O)CC1 (stereo not drawn),48.2 µM (active),inactive
FC(F)(I)C(F)(F)C(F)(F)C(F)(F)C(F)(F)C(F)(F)I,,inactive
c1ccc2c(c1)ccc1ccccc12,,inactive
CCOC(=O)CC(O)(CC(=O)OCC)C(=O)OCC,,inactive
CCCCCCCCCCCCCC[N+](C)(C)C,,inactive
Nc1cccc2c(N)cccc12,2.85 µM (active),
C[C@@H]1C[C@H]2[C@@H]3CCC4=CC(=O)C=C[C@]4(C)[C@@]3(F)[C@@H](O)C[C@]2(C)[C@@]1(O)C(=O)COP(=O)(O)O,,inactive
CCCCCCCCOC(=O)CCCCCCCCC(=O)OCCCCCCCC,,inactive
CC(C)(C)CC(C)(C)c1ccc(O)c(-n2nc3ccccc3n2)c1,,inactive

# Tested on: not listed separately
# Experiment: ATG_AP_1_CIS: Attagene CIS-FACTORIAL HepG2 Assay for human Activator Protein 1 (AP-1) (AID 2282931)
# Conditions: HepG2 Attagene cis-factorial AP-1 reporter mRNA; actives raise or lower the signal
# Summary of the method: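 HepG2 cells transiently transfected with cis-element-driven multiplex reporter units; 24 h compound exposure. Reporter mRNA quantified by RT-PCR, FAM-labelled fragments resolved by capillary electrophoresis; bidirectional fit versus DMSO baseline.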
SMILES,outcome,AC50
CC(C)CCCCCCOC(=O)CCCCC(=O)OCCCCCCC(C)C,inactive,
NC(=O)N1C(=O)C(C(=O)c2cc(Cl)cs2)c2cc(F)c(Cl)cc21 (stereo not drawn),inactive,
CC#C[C@]1(O)CC[C@H]2[C@@H]3CCC4=CC(=O)CCC4=C3[C@@H](c3ccc(N(C)C)cc3)C[C@@]21C,inactive,27.6 µM (active) and 66.9 µM (active) and 63.5 µM (active)
CCCCCCC(=O)O,inactive,
O=C1OC2(c3ccccc31)c1cc(Br)c(O)c(Br)c1Oc1c2cc(Br)c(O)c1Br,inactive,
CC[C@H](c1ccc(O)cc1)[C@@H](CC)c1ccc(O)cc1,,11.1 µM (active) and 7.83 µM (active) and 9.21 µM (active)
CCCOc1sc(C(=O)N2CCC(c3cc(CN)ccc3F)CC2)c(C)c1Br,,3.7 µM (active)
CC(O)CO (stereo not drawn),inactive,
O=C(O)c1ccccc1C(c1ccc(O)cc1)c1ccc(O)cc1,inactive,
NCC(F)(F)C(F)(F)C(F)(F)C(F)(F)C(F)(F)C(F)(F)C(F)(F)F,inactive,
Oc1cccc(O)c1,inactive,
CC(C)(C)c1cc(C(C)(C)C)c(O)c(C(C)(C)C)c1,,76.4 µM (active) and 27 µM (active)
CCCCC(CC)COC(=O)CCCCC(=O)OCc1ccccc1 (stereo not drawn),inactive,
CN1CCC[C@H]1c1cccnc1,inactive,
OC1CCC(C2CCCCC2)CC1 (stereo not drawn),inactive,162 µM (active) and 149 µM (active)
CCCCCCCCCCCCc1ccccc1S(=O)(=O)O,inactive,
COCC(C)O (stereo not drawn),inactive,
CC(C)(C)c1cccc(C(C)(C)C)c1O,,128 µM (active)

SMILES,outcome,AC50
Cc1cc(C)c(O)c(C)c1,inactive,
CC(C)(C)c1ccc(O)c(C(C)(C)C)c1,,15.9 µM (active)
Oc1cc2ccccc2c2ccccc12,inactive,
N#C[C@@H]1CC(F)(F)CN1C(=O)CNC1CC2CCC(C1)N2c1ncccn1 (stereo partly drawn),inactive,
O=C(OCCOCCOC(=O)c1ccccc1)c1ccccc1,inactive,
CC(O)C(=O)O (stereo not drawn),inactive,
COc1ccc([N+](=O)[O-])cc1N,inactive,
Cc1ccc(S(=O)(=O)O)c(C)c1,inactive,
NC(=O)N(O)[C@@H]1C=C[C@H](Oc2cccc(Oc3ccc(F)cc3)c2)C1,inactive,
CCC(C)(C)C1CCC(O)CC1 (stereo not drawn),inactive,
FC(F)(I)C(F)(F)C(F)(F)C(F)(F)C(F)(F)C(F)(F)I,inactive,
c1ccc2c(c1)ccc1ccccc12,inactive,
CCOC(=O)CC(O)(CC(=O)OCC)C(=O)OCC,inactive,
CCCCCCCCCCCCCC[N+](C)(C)C,,6.78 µM (active) and 7.32 µM (active)
Nc1cccc2c(N)cccc12,,77.7 µM (active)
C[C@@H]1C[C@H]2[C@@H]3CCC4=CC(=O)C=C[C@]4(C)[C@@]3(F)[C@@H](O)C[C@]2(C)[C@@]1(O)C(=O)COP(=O)(O)O,inactive,
CCCCCCCCOC(=O)CCCCCCCCC(=O)OCCCCCCCC,inactive,
CC(C)(C)CC(C)(C)c1ccc(O)c(-n2nc3ccccc3n2)c1,,58.3 µM (active)
